From PubChem BioAssay (NCI)
About 83,000 compounds went through this panel and 20% of them were active in at least one assay; those are over-represented in the sample as a whole.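 Plates (96-well) were seeded with cells, treated with compound at one concentration, and incubated for 48 hours before percent growth was determined.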 Values without a mark were called inactive. The calls were made as follows: active = growth percent below 10; inactive = the rest.

What follows are compounds tested on SNB-75 CNS (assay: NCI-60 one-dose screen, 48 h (100 = growth as untreated, 0 = no growth, -100 = all killed)). Settings: 10 µM unless noted.

Row | SMILES | growth
1 | S=c1nc(-c2ccccn2)c(-c2ccccn2)n[nH]1 | 107%
2 | O=C(O)c1ccc(OCc2ccccc2)cc1 | 87.8%
3 | CCC(=O)Oc1c(C)cc(O)c2ccccc12 | 86.4%
4 | Cc1nc(O)cc(=O)[nH]1 | 97.1%
5 | CC(=O)NNC(=S)/N=C\C(C(=O)c1ccccc1)=C(/O)c1ccccc1 | 86.3%
6 | OCC(O)COc1ccc(Cl)cc1Cl (centres undefined) | 85.8%
7 | ClCc1cccc2c(CCl)cccc12 | 88%
8 | COc1c(CNC(=O)CCl)cc2[nH]c(C)cc2c1CNC(=O)CCl | 69.6%
9 | CC(=O)Nc1ccc(/C=C2\SC(=S)N(/C=C(\C(C)=O)C(N)=O)C2=O)cc1 | 82.4%
10 | CC(CO)(CO)C(=O)O | 97.4%
11 | COC(=O)c1ccc([N+](=O)[O-])c(C)c1 | 88.4%
12 | CC(C)c1ncc([N+](=O)[O-])n1C | 116%
13 | CC(=O)c1cccc(NS(=O)(=O)c2ccc(C)cc2)c1 | 61.9%
14 | Clc1ccc(-c2noc(/C=C\c3ccccc3)n2)cc1 | 103%
15 | OC1Cc2ccccc2C1 | 93.6%
16 | CC(=O)Nc1ccc(O)c(C)c1 | 95.4%
17 | Oc1ccc(N=Cc2ccc(OCc3ccccc3)cc2)cc1 | 92.1%
18 | CCCCNC(=O)c1ccc(OCC)cc1 | 102%
19 | CSc1nc2[nH]ncc2c(=O)[nH]1 | 103%

Row | SMILES | growth
20 | Cc1ccc2nc(-c3ccc(N=Cc4ccccc4O)cc3)sc2c1 | 47.4%
21 | O=C(CCCl)OCCOc1ccccc1 | 96.1%
22 | CCC1CCC(C)NC1 (centres undefined) | 88.6%
23 | COc1cc(C(=O)N2CCN(c3ccccc3)CC2)c2ccccc2n1 | 20.9%
24 | NNc1ncnc2nc[nH]c12 | 89.3%
25 | FC(F)(F)c1cc(NC2=NCCN=C(Nc3cc(C(F)(F)F)cc(C(F)(F)F)c3)SS2)cc(C(F)(F)F)c1 | 71.5%
26 | Nc1ncnc(Nc2ccccc2)n1 | 104%
27 | c1ccc2[nH]c(Cc3nc4ccccc4[nH]3)nc2c1 | 94.9%
28 | CC(C)(N)CO[C@H]1C[C@H]2CC[C@@]1(C)C2(C)C | 89.3%
29 | Nc1ncc([N+](=O)[O-])cn1 | 99.1%
30 | Cc1cc(CC(=O)NCCO)n(CCO)c(=O)c1 | 95.3%
31 | NNC(=O)N/N=C1\C(=O)N(c2nccs2)C(=O)C(=O)C1c1nc2ccccc2s1 (centres undefined) | 81.8%
32 | Nc1nc(Cl)cc(Cl)n1 | 91.4%
33 | CC(=O)c1cccc(O)c1 | 91.4%
34 | O=c1n(CC2CO2)c(=O)n(CC2CO2)n1CC1CO1 (centres undefined) | 79.5%
35 | O=C(O)c1c[nH]c2ccccc2c1=O | 89.9%
36 | CC1(C)CCC(C)(C)NC(=S)N1 | 105%
37 | NC(=O)OCCO | 110%

The compounds below were run on SNB-19 CNS in the same assay as above. Settings: 10 µM unless noted.

Row | SMILES | growth
38 | S=c1nc(-c2ccccn2)c(-c2ccccn2)n[nH]1 | 112%
39 | O=C(O)c1ccc(OCc2ccccc2)cc1 | 95%
40 | CCC(=O)Oc1c(C)cc(O)c2ccccc12 | 108%
41 | Cc1nc(O)cc(=O)[nH]1 | 109%
42 | CC(=O)NNC(=S)/N=C\C(C(=O)c1ccccc1)=C(/O)c1ccccc1 | 105%
43 | OCC(O)COc1ccc(Cl)cc1Cl (centres undefined) | 93.3%
44 | ClCc1cccc2c(CCl)cccc12 | 70.4%
45 | COc1c(CNC(=O)CCl)cc2[nH]c(C)cc2c1CNC(=O)CCl | 83.5%
46 | CC(=O)Nc1ccc(/C=C2\SC(=S)N(/C=C(\C(C)=O)C(N)=O)C2=O)cc1 | 100%
47 | CC(CO)(CO)C(=O)O | 105%
48 | COC(=O)c1ccc([N+](=O)[O-])c(C)c1 | 119%
49 | CC(C)c1ncc([N+](=O)[O-])n1C | 111%
50 | CC(=O)c1cccc(NS(=O)(=O)c2ccc(C)cc2)c1 | 90%
51 | Clc1ccc(-c2noc(/C=C\c3ccccc3)n2)cc1 | 102%
52 | OC1Cc2ccccc2C1 | 100%
53 | CC(=O)Nc1ccc(O)c(C)c1 | 104%
54 | Oc1ccc(N=Cc2ccc(OCc3ccccc3)cc2)cc1 | 91.3%
55 | CCCCNC(=O)c1ccc(OCC)cc1 | 105%
56 | CSc1nc2[nH]ncc2c(=O)[nH]1 | 103%

Row | SMILES | growth
57 | Cc1ccc2nc(-c3ccc(N=Cc4ccccc4O)cc3)sc2c1 | 92.3%
58 | O=C(CCCl)OCCOc1ccccc1 | 108%
59 | CCC1CCC(C)NC1 (centres undefined) | 100%
60 | COc1cc(C(=O)N2CCN(c3ccccc3)CC2)c2ccccc2n1 | 28.4%
61 | NNc1ncnc2nc[nH]c12 | 96%
62 | FC(F)(F)c1cc(NC2=NCCN=C(Nc3cc(C(F)(F)F)cc(C(F)(F)F)c3)SS2)cc(C(F)(F)F)c1 | 56.5%
63 | Nc1ncnc(Nc2ccccc2)n1 | 109%
64 | c1ccc2[nH]c(Cc3nc4ccccc4[nH]3)nc2c1 | 130%
65 | CC(C)(N)CO[C@H]1C[C@H]2CC[C@@]1(C)C2(C)C | 103%
66 | Nc1ncc([N+](=O)[O-])cn1 | 95.6%
67 | Cc1cc(CC(=O)NCCO)n(CCO)c(=O)c1 | 103%
68 | NNC(=O)N/N=C1\C(=O)N(c2nccs2)C(=O)C(=O)C1c1nc2ccccc2s1 (centres undefined) | 101%
69 | Nc1nc(Cl)cc(Cl)n1 | 113%
70 | CC(=O)c1cccc(O)c1 | 108%
71 | O=c1n(CC2CO2)c(=O)n(CC2CO2)n1CC1CO1 (centres undefined) | 62.4%
72 | O=C(O)c1c[nH]c2ccccc2c1=O | 101%
73 | CC1(C)CCC(C)(C)NC(=S)N1 | 102%
74 | NC(=O)OCCO | 108%
